Entries with a potency or affinity are not part of this list.
Experiments:
Klebsiella pneumoniae = conditions: Concentration 32 ug.mL-1;; ASSAY_TEST Inhibition of Bacterial Growth; detection method Absorption (OD600); MEDIA CAMHB; plate type 384well; NBS; CORNING #3640; time 18 hr
Candida albicans = conditions: Concentration 32 ug.mL-1; ASSAY_TEST Inhibition of Fungal Growth; detection method Absorption (OD530)
Cryptococcus neoformans = conditions: Concentration 32 ug.mL-1; ASSAY_TEST Inhibition of Fungal Growth; detection method Resazurin; Absorption (OD600-OD570); plate type 384well; NBS; CORNING #3640

| Structure (SMILES) | Inhibition (Klebsiella pneumoniae) [%] | Inhibition (Candida albicans) [%] | Inhibition (Cryptococcus neoformans) [%] |
| --- | --- | --- | --- |
| N#CCSc1nnc2c(=O)n(-c3ccccc3)ccn12 | 18.13 | 2.9 | -7.27 |
| CC(C)NC(=O)Cn1nc2n(Cc3ccco3)c(=O)c3sccc3n2c1=O | 9.3 | 0.87 | -5.24 |
| Cc1ccc(N(CC(=O)OC(C)(C)C)S(=O)(=O)c2cccn3cnnc23)cc1 | 9.31 | 3.93 | -6.45 |
| COc1ccc(OC)c(NC(=O)Cn2nc3c4c5c(sc4ncn3c2=O)CCCC5)c1 | 8.89 | 0.7 | -30.54 |
| Cc1ccc(Oc2nccn3c(=O)n(CC(=O)NCCC4=CCCCC4)nc23)cc1 | 12.14 | 4.38 | -9.17 |
| Cc1ccccc1CN(c1cccc(F)c1)S(=O)(=O)c1ccc2nncn2c1 | 6.25 | 3.9 | -4.05 |
| Cc1ccccc1CN(c1ccc(C(C)C)cc1)S(=O)(=O)c1cccn2cnnc12 | 21.6 | 3.03 | -21.28 |
| COc1cccc(C(=O)Cn2nc3n(CCC(C)C)c(=O)c4sccc4n3c2=O)c1 | -2.35 | 8.83 | -5.93 |
| Cc1ccc(-c2cc3c4nnc(CCC(=O)NCc5ccc(C(F)(F)F)cc5)n4ccn3n2)cc1C | 10.93 | 3.64 | -31.79 |
| Cc1ccc(Cl)cc1NC(=O)Cn1c(=O)c2nnc(C(C)C)n2c2ccccc21 | 5.77 | 3.52 | -16.4 |
| Cc1nnc2c(=S)[nH]c3ccccc3n12 | 21.93 | -0.01 | -43.69 |

Source: ChEMBL document CHEMBL4513146, “CO-ADD screening of Karazin Kharkiv National University (Ukraine) compounds”
